From PubChem BioAssay (NCATS)
Results filed as inconclusive are left out. Active and inactive are the calls of the source. The call rests on the fitted dose curve; in most records, active means well fitted curve in the direction sought with a large enough effect; inconclusive means small, poorly fitted or top-dose-only effect, or another doubt; inactive means no such curve, though single readings can be large; an effect the other way counts as inactive or inconclusive.

What was measured:
[1] = tested on: Zika virus NS2B-NS3 protease (linked construct); assay: Primary screen NINDS Rhodamine qHTS for Zika virus inhibitors (AID 1347160); further: nearly all actives have a fitted effect of over 55% in size
Outline: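 Percent inhibition, normalized to uninhibited and enzyme-free controls, is fitted to a 4-parameter Hill equation. Fluorescence change comes from a 15-min cleavage of 1.5 microM bis-peptide Rhodamine110 substrate by 25 nM linked NS2B-NS3 at room temperature.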

[2] = HPAF-II Cancer Cell Toxicity qHTS against the NCATS CANVASS Library (AID 1347346); further: series mostly up to about 38 µM; nearly all actives have a fitted effect of over 55% in size
Outline: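 Luminescence from CellTiter-Glo, added after 72 h compound exposure and a 15 min room-temperature incubation, served as the viability readout. HPAF-II cells (1000/well) received an 11-point concentration series.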

[3] = UWB1.289 Cancer Cell Toxicity qHTS against the NCATS CANVASS Library (AID 1347347); further: series mostly up to about 38 µM; nearly all actives have a fitted effect of over 60% in size
Outline: (§1)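 1000 cells/well seeded and rested 4 h at 37 °C before pin transfer of compounds in an 11-pnt series. Exposure 72 h at 37 °C/5% CO2; viability by CellTiter-Glo luminescence after 15 min at room temperature.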

[4] = OV-SAHO Cancer Cell Toxicity qHTS against the NCATS CANVASS Library (AID 1347348); further: series mostly up to about 38 µM; nearly all actives have a fitted effect of over 55% in size
Outline: as §1

[5] = SW1088 Cancer Cell Toxicity qHTS against the NCATS CANVASS Library (AID 1347350); further: series mostly up to about 38 µM; nearly all actives have a fitted effect of over 75% in size
Outline: as §1

[6] = U-118MG Cancer Cell Toxicity qHTS against the NCATS CANVASS Library (AID 1347351)
Outline: as §1

[7] = COV-362 Cancer Cell Toxicity qHTS against the NCATS CANVASS Library (AID 1347352); further: series mostly up to about 38 µM
Outline: (§2)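 Luminescent ATP read-out (CellTiter-Glo, 15min at room temperature) measures survival after cells face an 11-point compound series for 72 hours at 37 degrees C/5% CO2.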

[8] = A2780 Cisplatin Sensitive Ovarian Cancer Cell Toxicity qHTS against the NCATS CANVASS Library (AID 1347353); further: series mostly up to about 46 µM; nearly all actives have a fitted effect of over 60% in size
Outline: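 Luminescent ATP content (ATPLite, 10 min at room temperature) served as the read-out after cells had been exposed to compounds for 72 hours at 37 °C. Dosing followed an 11-point concentration series.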

[9] = UWB1.289-WTBRCA1 Cancer Cell Toxicity qHTS against the NCATS CANVASS Library (AID 1347354)
Outline: as §2

[10] = HEK-293 Cancer Cell Toxicity qHTS against the NCATS CANVASS Library (AID 1347355); further: series mostly up to about 46 µM; nearly all actives have a fitted effect of over 65% in size
Outline: as §2

[11] = HEK293 18hr Apoptosis Induction qHTS against the NCATS CANVASS Library (AID 1347357)
Outline: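 HEK293 cells (500 per well, DMEM with 10% FBS) were treated with natural products, incubated 18 hours at 37 degrees C, then caspase-3/7 activity was read by Caspase-Glo luminescence after 15 min at room temperature.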

[12] = HPAF-II 12hr Apoptosis Induction qHTS against the NCATS CANVASS Library (AID 1347358)
Outline: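 500 HPAF-II cells/well; cmpds 11-pt; 12 hr, 37 degrees C/5% CO2; Caspase-Glo 3/7 added, 15 min RT dark; luminescence read. Doxorubicin titration as control.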

[13] = HEK293 24hr Apoptosis Induction qHTS against the NCATS CANVASS Library (AID 1347359)
Outline: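 HEK293 cells, 500 per well, exposed to an 11-point compound series for 24 hours at 37 degrees C. Caspase 3/7 activity read by Caspase-Glo luminescence (DEVD substrate) after 15 min at room temperature.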

[14] = HPAF-II 18hr Apoptosis Induction qHTS against the NCATS CANVASS Library (AID 1347360)
Outline: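 HPAF-II cells (500/well, DMEM + 10% FBS) were exposed to compounds for 18 hours at 37 degrees C. Caspase-3/7 activity was then read by Caspase-Glo 3/7 luminescence after 15 min at room temperature.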

[15] = HEK293 12hr Apoptosis Induction qHTS against the NCATS CANVASS Library (AID 1347361)
Outline: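 Read-out: Caspase-Glo 3/7 luminescence (DEVD substrate), 15 min RT. Preceded by 12 h compound exposure of HEK293, 500 cells/well, 11-pt qHTS titration; doxorubicin titration as control.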

[16] = tested on: NAD(P)H diaphorase (Clostridium kluyveri); assay: Diaphorse counterscreen qHTS: Assay Interference Panel against the NCATS CANVASS Library (AID 1347362)
Outline: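 Clostridium kluyveri diaphorase in PBS + 0.01% Tween-20 preincubated 15 min with compounds. Resazurin and NADH then added for 5 min at room temperature in the dark; resorufin fluorescence read (ex 525, em 598).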

[17] = biological target: Luciferin 4-monooxygenase (Photinus pyralis) (UniProt P08659); assay: Firefly luciferase counterscreen qHTS: Assay Interference Panel against the NCATS CANVASS Library (AID 1347363); further: series mostly up to about 57 µM
Chain of Luciferin 4-monooxygenase (Photinus pyralis) (P08659 whole entry, looked up): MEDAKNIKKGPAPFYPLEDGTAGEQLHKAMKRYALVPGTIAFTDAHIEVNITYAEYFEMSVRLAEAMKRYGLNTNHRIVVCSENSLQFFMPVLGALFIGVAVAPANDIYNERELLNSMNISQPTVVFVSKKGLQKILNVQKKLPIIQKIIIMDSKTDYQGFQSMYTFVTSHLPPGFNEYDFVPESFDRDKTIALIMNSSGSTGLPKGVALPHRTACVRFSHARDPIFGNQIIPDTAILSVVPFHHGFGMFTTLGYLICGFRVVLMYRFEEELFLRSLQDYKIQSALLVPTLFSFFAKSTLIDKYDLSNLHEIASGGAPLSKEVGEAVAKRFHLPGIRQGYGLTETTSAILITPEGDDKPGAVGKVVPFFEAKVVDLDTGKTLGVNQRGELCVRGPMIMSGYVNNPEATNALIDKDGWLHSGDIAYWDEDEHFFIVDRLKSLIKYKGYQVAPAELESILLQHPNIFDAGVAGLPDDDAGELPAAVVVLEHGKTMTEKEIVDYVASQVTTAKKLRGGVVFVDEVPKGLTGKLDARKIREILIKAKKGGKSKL
Outline: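 Purified P. pyralis luciferase (0.04 ug/mL, 4x reagent) added to Tris-acetate buffer with 0.013 mM D-luciferin, 0.013 mM ATP and 13.3 mM Mg-acetate; compounds preincubated 15 min, then luminescence read after 5 min, RT.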

[18] = KB-8-5-11 Cancer Cell Toxicity qHTS against the NCATS CANVASS Library (AID 1347364); further: series mostly up to about 46 µM; nearly all actives have a fitted effect of over 75% in size
Outline: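 Plate 500 KB-8-5-11 cells per well in DMEM + 10% FBS, add compounds by pin transfer, incubate 72 hr at 37C. Add CellTiter-Glo, wait 10 minutes at room temperature, read luminescence.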

[19] = SDT Cancer Cell Toxicity qHTS against the NCATS CANVASS Library (AID 1347365); further: nearly all actives have a fitted effect of over 60% in size
Outline: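 qHTS, SDT dog glioma line, 500 cells/well; cpds 11 pts; 72 hr, 37C, 5% CO2; CellTiterGlo ATP luminescence.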

[20] = KB-3-1 Cancer Cell Toxicity qHTS against the NCATS CANVASS Library (AID 1347366); further: series mostly up to about 46 µM; nearly all actives have a fitted effect of over 75% in size
Outline: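 KB-3-1 cells (500 cells/well) in DMEM + 10% FBS were treated with compounds for 72 hr at 37C, 5% CO2. Viability was read as CellTiter-Glo luminescence after 10 minutes at room temperature.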

[21] = G06 Cancer Cell Toxicity qHTS against the NCATS CANVASS Library (AID 1347368); further: series mostly up to about 46 µM; nearly all actives have a fitted effect of over 60% in size
Outline: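 Dog G06 glioma line, 500 cells/well; cpds pin-transferred, 11-pt; 72 hr, 37C/5% CO2; CellTiterGlo luminescence (ATP) endpoint.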

[22] = MCF7 Cancer Cell Toxicity qHTS against the NCATS CANVASS Library (AID 1347369); further: series mostly up to about 46 µM
Outline: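 MCF7, 500 cells/well; cpds 11-pt qHTS; 72 hr, 37C/5% CO2; CellTiterGlo ATP luminescence.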

[23] = qHTS for ATAD5 Antagonist screened against the NCATS CANVASS Library (AID 1347370);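 further: HEK293T cells carrying an ATAD5 luciferase reporter co-treated with 10 µM 5-fluorouridine; series mostly up to about 46 µM; nearly all actives have a fitted effect of over 65% in size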
Outline: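 HEK293T cells with stably integrated ATAD5-luciferase reporter, 2000/well, 5 h attachment; compounds plus 10 µM 5-fluorouridine, 16 h at 37 °C. Luciferase luminescence read, with CellTiter-Fluor viability read first.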

[24] = J3T Cancer Cell Toxicity qHTS against the NCATS CANVASS Library (AID 1347371)
Outline: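 Cells plated at 500 per well, compounds pin-transferred, plates incubated 72 hr at 37C, then CellTiterGlo added and luminescence read to measure ATP content.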

[25] = biological target: Nuclear receptor subfamily 1 group I member 3 (Homo sapiens) (UniProt Q14994); assay: qHTS for Constitutive Androstane Receptor (CAR) Antagonist screened against the NCATS CANVASS Library (AID 1347372);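 further: cells stimulated with 50 nM CITCO agonist so inhibition reflects antagonism; series mostly up to about 46 µM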
Chain of Nuclear receptor subfamily 1 group I member 3 (Homo sapiens) (Q14994 whole entry, looked up): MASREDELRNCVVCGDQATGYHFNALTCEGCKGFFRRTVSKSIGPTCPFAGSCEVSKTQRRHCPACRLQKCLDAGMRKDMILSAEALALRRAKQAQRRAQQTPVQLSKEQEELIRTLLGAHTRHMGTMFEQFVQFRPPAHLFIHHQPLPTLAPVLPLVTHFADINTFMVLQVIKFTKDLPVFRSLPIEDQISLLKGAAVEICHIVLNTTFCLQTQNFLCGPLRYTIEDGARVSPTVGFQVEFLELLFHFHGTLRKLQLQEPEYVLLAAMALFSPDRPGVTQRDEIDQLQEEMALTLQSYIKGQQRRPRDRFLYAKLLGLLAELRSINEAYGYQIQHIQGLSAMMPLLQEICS
Outline: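 HepG2 cells stably carrying hCAR and CYP2B6-2.2kb luciferase reporter, 2500 cells/well, compound with 50 nM CITCO agonist for 24hr at 37C. ONE-Glo luminescence measured CAR activity; CellTiter-Fluor read viability.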

[26] = qHTS for Hypoxia signaling pathway (HIF-1) antagonists against the NCATS CANVASS Library (AID 1347374)
Outline: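 HRE-bla ME-180 cells in medium with 0.5% dialyzed FBS received compounds (11-point series) plus CoCl2 (60 uM addition stock) for 17 hrs at 37C. Beta-lactamase activity read with CCF4 (405 nm ex, 460/530 nm em); CellTiter-Glo viability measured in same wells.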

[27] = qHTS for Hypoxia signaling pathway (HIF-1) agonists against the NCATS CANVASS Library (AID 1347375)
Outline: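 ME-180 HRE-bla reporter cells; 2,000/well, 0.5% dialyzed FBS; cpd added after 5 h, 17 h 37C/5% CO2; CCF4-AM 2 h RT; FRET 460/530 nm; CellTiter-Glo viability same wells, 30 min.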

[28] = 10-beta competent E. coli microbial cell viability qHTS against the NCATS CANVASS Library (AID 1347376); further: series mostly up to about 46 µM
Outline: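 E. coli 10-beta, 0.2 OD; cpds 11-pt; o/n 37C, 5% CO2; BacTiter-Glo 20 min RT; luminescence (ATP) = viable cells. Daunomycin ctrl.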

[29] = DH5-alpha competent E. coli microbial cell viability qHTS against the NCATS CANVASS Library (AID 1347377); conditions: outcome: dose series up to 46.1 µM unless noted
Outline: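 qHTS, 11-pt; E. coli DH5-alpha, 0.2 OD; o/n 37C/5% CO2; BacTiter-Glo, 20 min RT; luminescence.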

[30] = qHTS for H2AX Agonists against the NCATS CANVASS Library (AID 1347378)
Outline: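 CHO-K1 cells were plated overnight at 37C, then exposed to compounds (concentration series, 0.76% DMSO final) for 3 hr at 37C. Lysates received Eu-cryptate anti-pH2AX (S139) and d2 anti-H2AX antibodies; after 24 hr at room temperature, TR-FRET 665/620 nm ratio was read.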

[31] = qHTS for Inflammasome Signaling Inhibitors: IL-1-beta AlphaLISA screen against the NCATS CANVASS Library (AID 1347379);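 further: human THP-1 cells primed with LPS then triggered with ATP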
Outline: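 THP-1 cells pretreated 1 hr with compound (up to 57.5 uM final), then stimulated with LPS (250 ng/mL final) and ATP (1.25 mM final). Secreted IL-1B measured by AlphaLISA after 16 hr; glyburide as positive control.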

[32] = Inflammasome Signaling qHTS Counterscreen: IL-1-beta AlphaLISA counterscreen against the NCATS CANVASS Library (AID 1347381);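 further: cell-free check with purified IL-1β in medium and no THP-1 cells; series mostly up to about 57 µM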
Outline: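 Cell-free interference check: compounds added to medium spiked with 4 pg purified IL-1β. Anti-IL-1β acceptor beads (6 ug/mL) with 0.6 nM biotinylated antibody added for 1 h at RT, then streptavidin donor beads (24 ug/mL) for 30 min in the dark. AlphaLISA read at 680/615 nm.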

[33] = Cytotoxicity qHTS for assessment of Hepg2 cells membrane integrity screened against the NCATS CANVASS Library (AID 1347387)
Outline: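 qHTS, 11-pt conc. series, 0.59 nM - 46 uM final; HepG2 2000 cells/well, overnight attachment; 5 hr compound exposure 37C/5% CO2; CytoTox-ONE, 10 min RT; fluorescence ex560/em590 = LDH from damaged membranes.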

[34] = qHTS for Activators of p53 Stress Response Pathway screened against the NCATS CANVASS Library (AID 1347388)
Outline: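 p53RE-bla HCT-116 cells (4000/well) were pre-incubated for 5 h, then treated with compound (11 points) for 16 h at 37C. After 2 h with CCF4, the 460/530 nm ratio gave reporter activation; CellTiter-Glo measured viability.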

[35] = Secretion counterscreen for inhibitors of the SERCaMP assay screened against the NCATS CANVASS Library (AID 1347390);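 further: light from luciferase secreted into medium read as a measure of general secretion; series mostly up to about 77 µM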
Outline: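 SH-SY5Y cells expressing constitutively secreted GLuc, 1000 cells/well, attached 4 h at 37C, then exposed to compounds (0.001 - 77 uM, 11-pnt series) for 20 h. Coelenterazine added; luminescence read to flag secretory-pathway interferers.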

[36] = qHTS for activators of Nrf2/ARE signaling pathway screened against the NCATS CANVASS Library (AID 1347391); further: nearly all actives have a fitted effect of over 60% in size
Outline: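 Plate ARE-bla HepG2 cells at 2000/well and let them settle 5 h. Pin-transfer compounds in DMSO, incubate 16 h at 37C. Load CCF4 for 2 h at room temperature and read blue/green fluorescence.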

[37] = qHTS for activators of dead-cell proteases activity screened against the NCATS CANVASS Library (AID 1347392);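 further: luminescence from protease leaking out of membrane-damaged cells cleaving impermeant substrate; rising signal means more cytotoxicity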
Outline: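 HepG2 cells, 2000/well, attached 18 h at 37C, then exposed to compounds (11-point qHTS) for 5 h. Dead-cell protease release read as luminescence from cell-impermeant AAF-aminoluciferin substrate after 15 min at room temperature.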

[38] = qHTS for inhibitors of ER calcium dysfunction: SERCaMP assay screened against the NCATS CANVASS Library (AID 1347393);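 further: series mostly up to about 77 µM; lower secreted reporter signal means inhibitor of ER calcium depletion; nearly all actives have a fitted effect of over 40% in size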
Outline: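 SH-SY5Y GLuc-SERCaMP, 1000 cells/well, 4 h attach; cpd 16 h, 37C/5% CO2; thapsigargin (added as 6x 600 nM) 4 h; coelenterazine; luminescence. Reduced reporter release = ER Ca stabilization.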

[39] = Vero-766 cells viability qHTS against the NCATS CANVASS Library: Counterscreen for Zika virus inhibition assay (AID 1347394)
Outline: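 Uninfected Vero 766 (African green monkey) cells, 1000/well, attached overnight, then exposed 72 h at 37C to compounds (11-point qHTS). Viability read by CellTiter-Glo luminescence; media-only wells served as 100% inhibition.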

[40] = qHTS for inhibitors of Wild type Zika virus screened against the NCATS CANVASS Library (AID 1347396);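 further: ATP luminescence of surviving cells so rescue from viral cell killing; series mostly up to about 46 µM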
Outline: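 Using ATP-based luminescence (CellTiter Glo), this screen scores rescue of Vero 766 cells from wild-type Zika killing at 72 h post-infection. Compounds are tested in a concentration series.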

[41] = Viability qHTS for inhibitors of the SERCaMP assay screened against the NCATS CANVASS Library (AID 1347400); further: series mostly up to about 92 µM; nearly all actives have a fitted effect of over 70% in size
Outline: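 SH-SY5Y SERCaMP MJH297 cells, 1000/well; 4 h settle, 37C/5% CO2; pin-transferred cpds; 48 h; CellTiter-Glo lum. Pos ctrl bortezomib 0.0001 - 4.6 uM.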

[42] = Redox Reaction Profiling qHTS: Assay Interference Panel against the NCATS CANVASS Library (AID 1347401)
Outline: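 Compounds in 11-point series incubated with 5 uM resazurin and 200 uM DTT in 50 mM HEPES pH 7.3, 50 mM NaCl. Resorufin fluorescence (Ex 525/Em 598) read before and after 15 min in the dark.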

Measured: Potency

CC1(C)[C@H](Br)CC[C@]23C[C@]4(C)C(=O)CC12C[C@H]34
inactive: all assays above
